The record followed here is PubChem BioAssay (NCI).

The structures appear in SMILES notation. Compounds without any hit were thinned out: in the full panel of roughly 79,000, 15% have a hit. Unmarked numbers belong to inactive results. Active and inactive are the calls of the source. Rule as the data show it: active = growth inhibition above about 70%; inactive = the rest.

The nature of experiment [1]: NCI Yeast Anticancer Drug Screen. Data for the rad50 strain (AID 155).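 Also: 0% = growth of vehicle-only cultures of the same strain.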 The note with it: S. cerevisiae rad50 strain growth inhibition, active compounds read high. In a few lines:
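Yeast carrying a defined DNA repair defect were exposed to test compounds, and growth was compared with vehicle-treated controls to give percent inhibition.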

The nature of experiment [2]: NCI Yeast Anticancer Drug Screen. Data for the mec2-1 strain (AID 157). The note with it: S. cerevisiae mec2-1 strain, active compounds read high. A digest of the protocol: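 Each compound was tested on mec2-1 yeast, a strain altered in DNA damage repair or cell cycle control. Growth inhibition is reported relative to vehicle.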
Experiment [3] is described as follows: NCI Yeast Anticancer Drug Screen. Data for the sgs1 mgt1 strain (AID 161).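 Also: 0% = growth of cultures given vehicle only.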 The note with it: S. cerevisiae sgs1 mgt1 strain, active compounds read high. A digest of the protocol: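 Mutant yeast exposed to compound; growth scored against vehicle-only wells.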
The nature of experiment [4]: NCI Yeast Anticancer Drug Screen. Data for the cln2 rad14 strain (AID 165).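 Also: 0% = growth equal to vehicle treated cultures.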 The note with it: S. cerevisiae cln2 rad14 strain, active compounds read high. A digest of the protocol:
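Test compounds were added to cln2 rad14 yeast cultures; inhibition of growth was then determined by comparison with vehicle treatment.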

The nature of experiment [5]: NCI Yeast Anticancer Drug Screen. Data for the bub3 strain (AID 167). The note with it: S. cerevisiae bub3 mutant strain, active compounds read high. In a few lines: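 Compounds were applied to a genetically altered yeast strain carrying a cell-cycle control defect. Growth inhibition was scored against vehicle-treated controls.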
Experiment [6] in a line: NCI Yeast Anticancer Drug Screen. Data for the mlh1 rad18 strain (AID 175). The note with it: S. cerevisiae mlh1 rad18 strain growth inhibition, active compounds read high. In a few lines: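 Inhibition values reflect reduced growth of mutant yeast versus vehicle-treated controls following compound exposure; the mutations affect DNA damage repair.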
[7] abbreviates: at 5.0 µM (retest, dose inferred, filed as 0.5).
Setting [8] is: at 50.0 µM (retest, dose inferred, filed as 5.0).

In the case of `c1ccc(N=c2snc(-c3ccccc3)s2)cc1`, the growth inhibition in experiment [1] (setting [7]) is 2%; in experiment [1] (setting [8]), 2%; in experiment [1] (at 50.0 µM), 91.1% (active); in experiment [2] (setting [7]), -3%; in experiment [2] (setting [8]), -2%; in experiment [2] (at 50.0 µM), 46.8%. The growth inhibition was 4% in experiment [3] (setting [7]); 3% in experiment [3] (setting [8]); 73.5% (active) in experiment [3] (at 50.0 µM); 3% in experiment [4] (setting [7]); -2% in experiment [4] (setting [8]); 6.4% in experiment [4] (at 50.0 µM). In addition, the growth inhibition in experiment [5] (setting [7]) is -4%; in experiment [5] (setting [8]), 2%; in experiment [5] (at 50.0 µM) it was 82.5% (active); in experiment [6] (setting [7]), 5%; in experiment [6] (setting [8]), 6%; in experiment [6] (at 50.0 µM), 80.2% (active).
Consider `Cc1ccc2c(C)c3ccc4ccccc4c3c[n+]2c1`, for which the growth inhibition was 74% (active) in experiment [1] (setting [7]); 94% (active) in experiment [1] (setting [8]); 71.2% (active) in experiment [1] (at 50.0 µM); 65% in experiment [2] (setting [7]); 89% (active) in experiment [2] (setting [8]); 83.5% (active) in experiment [2] (at 50.0 µM). Moreover, the growth inhibition was 87% (active) in experiment [3] (setting [7]); 95% (active) in experiment [3] (setting [8]); 85.2% (active) in experiment [3] (at 50.0 µM); 51% in experiment [4] (setting [7]); 71% (active) in experiment [4] (setting [8]); 52.6% in experiment [4] (at 50.0 µM). Moreover, the growth inhibition in experiment [5] (setting [7]) is 69%; in experiment [5] (setting [8]), 88% (active); in experiment [5] (at 50.0 µM), 86.5% (active); in experiment [6] (setting [7]) it was 52%; in experiment [6] (setting [8]), 88% (active); in experiment [6] (at 50.0 µM) it was 72.5% (active).
Take `Cc1ccc([NH-])cc1C.Cc1ccc([NH-])cc1C.[Cl][Pt+2][Cl]`: the growth inhibition is 4% in experiment [1] (setting [7]); 21% in experiment [1] (setting [8]); 34.2% in experiment [1] (at 50.0 µM); -1% in experiment [2] (setting [7]); 9% in experiment [2] (setting [8]); 19.8% in experiment [2] (at 50.0 µM). In addition, the growth inhibition in experiment [3] (setting [7]) is 5%; in experiment [3] (setting [8]) it was 58%; in experiment [3] (at 50.0 µM), 62.5%; in experiment [4] (setting [7]), -8%; in experiment [4] (setting [8]), 12%; in experiment [4] (at 50.0 µM) it was -32.4%. The growth inhibition was -8% in experiment [5] (setting [7]); 4% in experiment [5] (setting [8]); 10.8% in experiment [5] (at 50.0 µM); 6% in experiment [6] (setting [7]); 49% in experiment [6] (setting [8]); 81.5% (active) in experiment [6] (at 50.0 µM).
For `CC(=O)O[C@H]1CCC2[C@@H]3CCC4Nc5oncc5C[C@]4(C)C3CC[C@@]21C` (stereo not given in full), the growth inhibition in experiment [1] (setting [7]) is -6%; in experiment [1] (setting [8]), 81% (active); in experiment [1] (at 50.0 µM), 51%; in experiment [2] (setting [7]) it was 4%; in experiment [2] (setting [8]), 75% (active); in experiment [2] (at 50.0 µM), 8.35%. In addition, the growth inhibition is -3% in experiment [3] (setting [7]); 53% in experiment [3] (setting [8]); 16.6% in experiment [3] (at 50.0 µM); -10% in experiment [4] (setting [7]); 73% (active) in experiment [4] (setting [8]); 70% (active) in experiment [4] (at 50.0 µM). Also, the growth inhibition in experiment [5] (setting [7]) is -17%; in experiment [5] (setting [8]), 68%; in experiment [5] (at 50.0 µM) it was 17.9%; in experiment [6] (setting [7]), 12%; in experiment [6] (setting [8]), 91% (active); in experiment [6] (at 50.0 µM), 84.5% (active).
Regarding `CCCCCCCCCCCCCCCCCC[N+](C)(C)C` (tested in a mixture with another compound), the growth inhibition in experiment [1] (setting [7]) is 99% (active); in experiment [1] (setting [8]), 99% (active); in experiment [1] (at 50.0 µM), 2.1%; in experiment [2] (setting [7]), 98% (active); in experiment [2] (setting [8]), 99% (active); in experiment [2] (at 50.0 µM) it was 13.1%. Further, the growth inhibition in experiment [3] (setting [7]) was 99% (active); in experiment [3] (setting [8]), 99% (active); in experiment [3] (at 50.0 µM) it was 73.5% (active); in experiment [4] (setting [7]), 78% (active); in experiment [4] (setting [8]) it was 98% (active); in experiment [4] (at 50.0 µM), 13.2%. Moreover, the growth inhibition in experiment [5] (setting [7]) was 99% (active); in experiment [5] (setting [8]) it was 97% (active); in experiment [5] (at 50.0 µM), -1.15%; in experiment [6] (setting [7]), 99% (active); in experiment [6] (setting [8]), 99% (active); in experiment [6] (at 50.0 µM), -2.5%.
As for `[I][Hg][CH2]C1OCCOC1[CH2][Hg][I]` (stereo not given), the growth inhibition in experiment [1] (setting [7]) was 1%; in experiment [1] (setting [8]), 3%; in experiment [1] (at 50.0 µM) it was 99.5% (active); in experiment [2] (setting [7]), -39%; in experiment [2] (setting [8]) it was 2%; in experiment [2] (at 50.0 µM) it was 99.7% (active). Further, the growth inhibition in experiment [3] (setting [7]) was -1%; in experiment [3] (setting [8]) it was 2%; in experiment [3] (at 50.0 µM), 99.5% (active); in experiment [4] (setting [7]), -2%; in experiment [4] (setting [8]), 4%; in experiment [4] (at 50.0 µM), 99.2% (active). The growth inhibition is -8% in experiment [5] (setting [7]); -6% in experiment [5] (setting [8]); 99.5% (active) in experiment [5] (at 50.0 µM); -1% in experiment [6] (setting [7]); 3% in experiment [6] (setting [8]); 99.2% (active) in experiment [6] (at 50.0 µM).
For `CC/C=C/c1cc2c(cc1O)CCC1C2CC[C@@]2(C)C1CC[C@@H]2O` (stereo not given in full), the growth inhibition in experiment [1] (setting [7]) is -16%; in experiment [1] (setting [8]), 98% (active); in experiment [1] (at 50.0 µM), 78% (active); in experiment [2] (setting [7]) it was -15%; in experiment [2] (setting [8]), 98% (active); in experiment [2] (at 50.0 µM), 81.7% (active). Also, the growth inhibition in experiment [3] (setting [7]) is -23%; in experiment [3] (setting [8]), 97% (active); in experiment [3] (at 50.0 µM), 88.6% (active); in experiment [4] (setting [7]), -24%; in experiment [4] (setting [8]), 98% (active); in experiment [4] (at 50.0 µM), 88.7% (active). In addition, the growth inhibition in experiment [5] (setting [7]) is -23%; in experiment [5] (setting [8]), 98% (active); in experiment [5] (at 50.0 µM), 88.5% (active); in experiment [6] (setting [7]) it was -16%; in experiment [6] (setting [8]) it was 98% (active); in experiment [6] (at 50.0 µM), 90.5% (active).
Turning to `O=C1C(C(Nc2ccccc2)c2ccccc2)=C([O-])c2ccccc21.O=C1C(C(Nc2ccccc2)c2ccccc2)=C([O-])c2ccccc21.[Ni+2]` (stereo not given), the growth inhibition in experiment [1] (setting [7]) was 57%; in experiment [1] (setting [8]), 81% (active); in experiment [1] (at 50.0 µM), 63.3%; in experiment [2] (setting [7]) it was 33%; in experiment [2] (setting [8]), 55%; in experiment [2] (at 50.0 µM), 71% (active). Besides, the growth inhibition is 49% in experiment [3] (setting [7]); 80% (active) in experiment [3] (setting [8]); 36.6% in experiment [3] (at 50.0 µM); 46% in experiment [4] (setting [7]); 46% in experiment [4] (setting [8]); 55.8% in experiment [4] (at 50.0 µM). Also, the growth inhibition in experiment [5] (setting [7]) was 51%; in experiment [5] (setting [8]) it was 84% (active); in experiment [5] (at 50.0 µM), 73.8% (active); in experiment [6] (setting [7]), 39%; in experiment [6] (setting [8]) it was 81% (active); in experiment [6] (at 50.0 µM), 63.1%.
As for `O=C(O)c1ccc([Se][Se]c2ccc(C(=O)O)cc2)cc1`, the growth inhibition in experiment [1] (setting [7]) was 63%; in experiment [1] (setting [8]) it was 97% (active); in experiment [1] (at 50.0 µM) it was 89.9% (active); in experiment [2] (setting [7]), 39%; in experiment [2] (setting [8]) it was 98% (active); in experiment [2] (at 50.0 µM), 92.8% (active). The growth inhibition was 58% in experiment [3] (setting [7]); 99% (active) in experiment [3] (setting [8]); 93.3% (active) in experiment [3] (at 50.0 µM); 33% in experiment [4] (setting [7]); 94% (active) in experiment [4] (setting [8]); 91.5% (active) in experiment [4] (at 50.0 µM). Also, the growth inhibition in experiment [5] (setting [7]) was 41%; in experiment [5] (setting [8]) it was 99% (active); in experiment [5] (at 50.0 µM), 91.2% (active); in experiment [6] (setting [7]), 67%; in experiment [6] (setting [8]), 97% (active); in experiment [6] (at 50.0 µM), 91.1% (active).
For the molecule `CC1(OO)CCC2CC1C2(C)C` (stereo not given), the growth inhibition in experiment [1] (setting [7]) was 9%; in experiment [1] (setting [8]), 77% (active); in experiment [1] (at 50.0 µM), 90.2% (active); in experiment [2] (setting [7]), 6%; in experiment [2] (setting [8]), 99% (active); in experiment [2] (at 50.0 µM), 99.6% (active). The growth inhibition is -2% in experiment [3] (setting [7]); 68% in experiment [3] (setting [8]); 99.4% (active) in experiment [3] (at 50.0 µM); 4% in experiment [4] (setting [7]); 65% in experiment [4] (setting [8]); 82.7% (active) in experiment [4] (at 50.0 µM). In addition, the growth inhibition was -1% in experiment [5] (setting [7]); 95% (active) in experiment [5] (setting [8]); 99.5% (active) in experiment [5] (at 50.0 µM); 13% in experiment [6] (setting [7]); 94% (active) in experiment [6] (setting [8]); 98.2% (active) in experiment [6] (at 50.0 µM).
